Hit rate of the full screen: of about 310,000 compounds, about 2,200 (0.71%) showed an effect of 50% or more. The effect is printed as a negative number. What follows is part of a selection rich in strong results, with near analogues and random picks from the rest.
molecular target: human ether-à-go-go-related gene (hERG) potassium channel (human, UniProt Q12809); test: primary screen, population patch clamp on CHO cells stably expressing hERG; higher = less effect of the substance
Sequence (Q12809 whole entry, looked up): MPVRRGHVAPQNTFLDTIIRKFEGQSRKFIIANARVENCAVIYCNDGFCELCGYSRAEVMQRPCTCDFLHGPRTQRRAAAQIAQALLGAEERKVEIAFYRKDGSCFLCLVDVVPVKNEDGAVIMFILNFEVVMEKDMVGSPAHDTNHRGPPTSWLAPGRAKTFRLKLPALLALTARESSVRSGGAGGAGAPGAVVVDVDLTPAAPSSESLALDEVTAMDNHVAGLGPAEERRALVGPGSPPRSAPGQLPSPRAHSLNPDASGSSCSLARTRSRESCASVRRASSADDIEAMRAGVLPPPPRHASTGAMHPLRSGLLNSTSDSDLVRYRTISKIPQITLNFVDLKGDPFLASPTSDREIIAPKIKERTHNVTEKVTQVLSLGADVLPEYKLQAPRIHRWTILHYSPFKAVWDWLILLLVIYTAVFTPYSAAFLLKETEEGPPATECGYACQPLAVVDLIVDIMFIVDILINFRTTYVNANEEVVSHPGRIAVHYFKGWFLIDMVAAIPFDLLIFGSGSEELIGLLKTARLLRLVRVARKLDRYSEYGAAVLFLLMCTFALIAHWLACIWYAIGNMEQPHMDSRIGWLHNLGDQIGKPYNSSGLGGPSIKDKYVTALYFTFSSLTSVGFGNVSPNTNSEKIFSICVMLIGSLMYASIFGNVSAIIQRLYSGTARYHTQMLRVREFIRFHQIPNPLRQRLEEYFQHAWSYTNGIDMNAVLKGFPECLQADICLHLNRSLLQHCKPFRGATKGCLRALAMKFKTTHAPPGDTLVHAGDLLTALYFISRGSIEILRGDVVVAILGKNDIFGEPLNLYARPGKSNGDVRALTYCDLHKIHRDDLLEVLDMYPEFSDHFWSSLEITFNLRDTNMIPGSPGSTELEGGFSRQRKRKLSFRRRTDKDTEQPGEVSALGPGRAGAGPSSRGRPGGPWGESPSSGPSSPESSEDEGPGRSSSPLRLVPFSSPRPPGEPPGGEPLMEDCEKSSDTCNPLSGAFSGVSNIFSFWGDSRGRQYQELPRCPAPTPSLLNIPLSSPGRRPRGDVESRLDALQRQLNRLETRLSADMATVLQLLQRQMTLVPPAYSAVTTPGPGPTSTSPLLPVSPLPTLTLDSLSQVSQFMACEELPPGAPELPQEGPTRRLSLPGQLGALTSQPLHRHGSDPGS

SMILES	hERG current change (%, negative = inhibition) at 1uM
CCC(C)(C)C1CCc2[nH]nc(C(=O)O)c2C1 (centres unmarked)	11.9%
COc1cc(NC(=O)c2ccccc2F)c(OC)cc1NC(=O)CN1CCCCC1.Cl	1.58%
CC(C)=CCOc1ccc2c(C)c(CC(=O)N3C[C@H]4C[C@@H](C3)c3cccc(=O)n3C4)c(=O)oc2c1C	-18.5%
CCCn1c(SCC(=O)Nc2ccccc2OC)nnc1-c1ccco1	-18.2%
CCOc1ccc(CSC2=NCCN2)cc1[N+](=O)[O-].Cl	-71%
O=C(CCc1ccccc1)Nc1cc2c3c(c1)CCC(=O)N3CCC2	-1.85%
CN(C)C1(CNC(=O)c2ccc(NS(=O)(=O)c3ccc(Cl)c(Cl)c3)cc2)CCCCC1	-50.9%
CCc1ccc(CN(C)C(=O)C2CCC(=O)N(CC3CCCCC3)C2)cc1 (centres unmarked)	-12.3%
COc1ccc(C2=CSC3=NCCN23)cc1[N+](=O)[O-]	2.48%
O=C(c1cc2cc([N+](=O)[O-])ccc2oc1=O)N1CCOCC1	7.86%
CC(OC(=O)C1CCCCC1)C(=O)Nc1ccc(S(N)(=O)=O)cc1 (centres unmarked)	9.37%
O=c1[nH]c(C2CCCN(S(=O)(=O)c3ccc(F)cc3)C2)nc2c1nnn2Cc1ccccc1 (centres unmarked)	7.82%
CCOc1ccc(NC(=O)CN2CCN(c3ccc(F)cc3)CC2)cc1	11.4%
O=C(NCC1(O)CCCCC1)C1CCC(=O)N(Cc2ccccc2F)C1 (centres unmarked)	15.8%
O=C(c1cc(-c2ccccc2)on1)N1CCCc2ccccc21	8.2%
O=C(NC1CCN(Cc2ccccc2)CC1)c1ccccc1	2.84%
Cc1ccc(-c2csc(NC(=O)C3CSC4(C)CCC(=O)N34)n2)cc1 (centres unmarked)	11.6%
CCN(CC(=O)NCc1ccc(F)cc1)S(=O)(=O)c1ccc(C)cc1	-13.7%
Cc1ccc(C(=O)N/C(=C\c2ccccc2)C(=O)NCc2cccnc2)cc1	-41.8%
CCOc1ccc(CN2CCN(C3CCC3)CC2CCO)cc1 (centres unmarked)	3.11%
Cc1nccn1CC(O)COc1ccc([N+](=O)[O-])cc1 (centres unmarked)	-41.3%
O=C(COc1ccccc1)Nc1ccccc1C(=O)NCc1ccco1	6.35%
CCOC(=O)C1=C(CSc2nncn2C)NC(=O)NC1c1cc(OCC)ccc1OCC (centres unmarked)	5.34%
CCCN1C(=O)c2ccc(C(=O)Nc3ccccc3C(=O)O)cc2C1=O	18%
Cc1ccc2[nH]c(=O)c(CN(Cc3nnnn3Cc3ccccc3)C3CCCC3)cc2c1	11.9%
COc1cccc(CC2(CO)CCCN(Cc3ccc(CO)o3)C2)c1 (centres unmarked)	-1.35%
Cc1ccc(-n2ncc3c2CC(C)(C)CC3NC(=O)CCn2cncn2)cc1 (centres unmarked)	-78.5%

SMILES	hERG current change (%, negative = inhibition) at 1uM
CC(Nc1nc(N2CCOCC2)nc2ccccc12)c1ccccc1 (centres unmarked)	-52.7%
CCC(C)(C)NC(=O)C(c1ccc(OC)cc1)N(Cc1ccco1)C(=O)CCC(=O)Nc1cc(C)on1 (centres unmarked)	4.86%
COc1ccccc1CNC(=O)C1CCN(S(=O)(=O)c2ccc3c(c2)OCCCO3)CC1	-1.02%
Cc1cc(C)n2nc(C(=O)N3CCN(c4ccc([N+](=O)[O-])cc4)CC3)nc2n1	-77.6%
CSc1ccc(CN2CCC(Cc3ccccc3)CC2)cc1	-29.6%
O=C(O)C1=C[C@@H](C2CC2)C[C@@H](OCCCCO)O1	10.7%
CCCn1c(=O)c(C(=O)Nc2ccccc2C(=O)OCC)c(O)c2ccccc21	16.2%
O=S(=O)(Nc1ccc(Cl)cn1)c1ccc(Cl)cc1	16.8%
COc1nc(NC2CCCCC2)nc(NC(C)(C)C)n1	4.9%
O=C(Nc1ccccc1)N1CCN(c2ncccn2)CC1	6.7%
O=C(/C=C/c1ccc(S(=O)(=O)NCc2ccco2)cc1)N1CCN(c2ccccc2)CC1	5.15%
COc1ccc(C)cc1NC(=O)C(OC(=O)CNC(=O)c1ccc(Br)cc1)c1ccccc1 (centres unmarked)	11.1%
Cl.O=C(c1ccco1)N(CCCN1CCOCC1)c1nc(-c2ccc(Cl)cc2)cs1	-5.41%
CCOC(=O)C1=C(C)NC(=S)N(C(C)=O)C1c1ccc(Cl)cc1 (centres unmarked)	9.38%
Br.N=c1n(CCN2CCOCC2)c2ccccc2n1Cc1ccccc1Br	-51.7%
CN1CCN(c2ccccc2NC(=O)c2ccc([N+](=O)[O-])o2)CC1	-62.4%
CCC1C(=O)CC(c2ccccc2)NC1c1ccccc1 (centres unmarked)	5.67%
Cc1cc(OCCCN2CCN(Cc3ccccc3)CC2)ccc1[N+](=O)[O-].O=C(O)C(=O)O	-52.5%
COc1ccccc1NC(=O)c1ccc(COc2ccccc2Br)o1	13.8%
O=C(CCCCCn1c(=O)[nH]c2ccccc2c1=O)NCCCN1CCN(c2ccccc2F)CC1	-84.6%
Cc1ccccc1NCc1ccc(O)c2ncccc12	8.46%
CN1/C(=C/C=N/n2cnnc2)C(C)(C)c2ccccc21	7.04%
Cl.O=C(c1ccccc1)c1coc2ccc(O)c(CN3CCOCC3)c12	-21%
CC(=O)N1CCN(c2ccnc3cc(Cl)ccc23)CC1	-23.2%
CCCCCCCNC(=O)C1(CC2CC(c3cccc(Br)c3)=NO2)CCN(C(=O)CCCCCBr)CC1 (centres unmarked)	-72%
CN1CCN(C(=O)c2ccc(Oc3ccc([N+](=O)[O-])cc3)cc2)CC1	-11.7%

From PMC4336329 (PLoS ONE, 2015)
